Publication PMC11006913
Numbering of substitutions follows the chain as printed.

Key:
Experiment in all cases: PBM; 200 nM protein, PBS
Conditions in all cases: dsDNA, one strand shown
[1] = molecular target: T1, VENTX (Homo sapiens, UniProt O95231 78-163, R121Q)
T1 sequence: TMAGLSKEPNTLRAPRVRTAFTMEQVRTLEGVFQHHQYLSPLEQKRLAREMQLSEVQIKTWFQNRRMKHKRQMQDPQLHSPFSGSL

[2] = molecular target: T2, VENTX (Homo sapiens, UniProt O95231 78-163)
T2 sequence: T1 sequence with Q44R

[3] = molecular target: T3, VENTX (Homo sapiens, UniProt O95231 78-163, Y115F)
T3 sequence: T1 sequence with Y38F, Q44R

[4] = molecular target: HOXA7 (Homo sapiens, UniProt P31268 116-202)
[5] = molecular target: HOXB6 (Homo sapiens, UniProt P17509 132-218, K202E)
[6] = molecular target: HOXA2 (Homo sapiens, UniProt O43364 129-215, R185K)
[7] = molecular target: VAX1 (Homo sapiens, UniProt Q5SQQ9 86-172)
[8] = molecular target: VAX1 (Homo sapiens, UniProt Q5SQQ9 86-172, T142I)
[9] = molecular target: HOXA7 (Homo sapiens, UniProt P31268 116-202, W177C)
[10] = molecular target: VAX1 (Homo sapiens, UniProt Q5SQQ9 86-172, K157R)
[11] = molecular target: HOXB6 (Homo sapiens, UniProt P17509 132-218)
[12] = molecular target: HOXC10 (Homo sapiens, UniProt Q9NYD6 254-340)
[13] = molecular target: HOXC10 (Homo sapiens, UniProt Q9NYD6 254-340, K271E)
[14] = molecular target: PRRX1 (Homo sapiens, UniProt P54821 80-166, F113S)
[15] = molecular target: PRRX1 (Homo sapiens, UniProt P54821 80-166)
PRRX1 (Homo sapiens, UniProt P54821 80-166), sequence (P54821 80-166): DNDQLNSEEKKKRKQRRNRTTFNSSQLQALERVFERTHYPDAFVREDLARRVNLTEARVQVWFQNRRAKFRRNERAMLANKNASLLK

HOXA7 (Homo sapiens, UniProt P31268 116-202), sequence (P31268 116-202): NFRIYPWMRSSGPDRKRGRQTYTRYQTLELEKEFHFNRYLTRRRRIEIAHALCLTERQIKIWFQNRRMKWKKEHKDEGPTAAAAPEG
HOXB6 (Homo sapiens, UniProt P17509 132-218, K202E), sequence (P17509 132-218 K202E): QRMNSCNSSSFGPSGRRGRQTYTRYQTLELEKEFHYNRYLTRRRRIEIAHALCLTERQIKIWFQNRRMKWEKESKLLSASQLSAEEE
HOXA7 (Homo sapiens, UniProt P31268 116-202, W177C), sequence (P31268 116-202 W177C): as the sequence (P31268 116-202) above, with W62C counted along it
HOXB6 (Homo sapiens, UniProt P17509 132-218), sequence (P17509 132-218): as the sequence (P17509 132-218 K202E) above, with E71K counted along it
VAX1 (Homo sapiens, UniProt Q5SQQ9 86-172), sequence (Q5SQQ9 86-172): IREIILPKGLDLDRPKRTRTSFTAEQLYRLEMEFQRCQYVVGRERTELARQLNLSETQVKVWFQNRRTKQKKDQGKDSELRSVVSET
VAX1 (Homo sapiens, UniProt Q5SQQ9 86-172, K157R), sequence (Q5SQQ9 86-172 K157R): as the sequence (Q5SQQ9 86-172) above, with K72R counted along it
HOXC10 (Homo sapiens, UniProt Q9NYD6 254-340), sequence (Q9NYD6 254-340): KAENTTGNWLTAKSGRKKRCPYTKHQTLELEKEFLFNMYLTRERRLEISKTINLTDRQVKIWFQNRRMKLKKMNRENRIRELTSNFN
VAX1 (Homo sapiens, UniProt Q5SQQ9 86-172, T142I), sequence (Q5SQQ9 86-172 T142I): as the sequence (Q5SQQ9 86-172) above, with T57I counted along it
HOXC10 (Homo sapiens, UniProt Q9NYD6 254-340, K271E), sequence (Q9NYD6 254-340 K271E): as the sequence (Q9NYD6 254-340) above, with K18E counted along it
PRRX1 (Homo sapiens, UniProt P54821 80-166, F113S), sequence (P54821 80-166 F113S): as the sequence (P54821 80-166) above, with F34S counted along it
HOXA2, sequence (O43364 129-215 R185K): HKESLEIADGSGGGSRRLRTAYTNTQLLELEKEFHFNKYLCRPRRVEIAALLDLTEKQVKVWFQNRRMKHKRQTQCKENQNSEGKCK

## GTCCACGA
[1]
  binding signal: 8.05 upbm affinity estimate (log intensity, higher = more binding, comparable within an allelic series)
[2]
  binding signal: 7.92 upbm affinity estimate (log intensity, higher = more binding, comparable within an allelic series)
[3]
  binding signal: 7.98 upbm affinity estimate (log intensity, higher = more binding, comparable within an allelic series)

## CGATTAAG
[1]
  binding signal: 11.4 upbm affinity estimate (log intensity, higher = more binding, comparable within an allelic series)
[2]
  binding signal: 12.4 upbm affinity estimate (log intensity, higher = more binding, comparable within an allelic series)
[3]
  binding signal: 11.3 upbm affinity estimate (log intensity, higher = more binding, comparable within an allelic series)

## GCCCATTA
[1]
  binding signal: 12.1 upbm affinity estimate (log intensity, higher = more binding, comparable within an allelic series)
[2]
  binding signal: 13 upbm affinity estimate (log intensity, higher = more binding, comparable within an allelic series)
[4]
  binding signal: 11.3 upbm affinity estimate (log intensity, higher = more binding, comparable within an allelic series)
[3]
  binding signal: 11.8 upbm affinity estimate (log intensity, higher = more binding, comparable within an allelic series)
[5]
  binding signal: 9.82 upbm affinity estimate (log intensity, higher = more binding, comparable within an allelic series)
[6]
  binding signal: 13.1 upbm affinity estimate (log intensity, higher = more binding, comparable within an allelic series)
[7]
  binding signal: 12.8 upbm affinity estimate (log intensity, higher = more binding, comparable within an allelic series)
[8]
  binding signal: 12.2 upbm affinity estimate (log intensity, higher = more binding, comparable within an allelic series)
[9]
  binding signal: 8.75 upbm affinity estimate (log intensity, higher = more binding, comparable within an allelic series)
[10]
  binding signal: 12.5 upbm affinity estimate (log intensity, higher = more binding, comparable within an allelic series)
[11]
  binding signal: 11.8 upbm affinity estimate (log intensity, higher = more binding, comparable within an allelic series)

## ACCACGCC
[1]
  binding signal: 7.95 upbm affinity estimate (log intensity, higher = more binding, comparable within an allelic series)
[2]
  binding signal: 8.09 upbm affinity estimate (log intensity, higher = more binding, comparable within an allelic series)
[3]
  binding signal: 7.97 upbm affinity estimate (log intensity, higher = more binding, comparable within an allelic series)

## GCTCCGCC
[1]
  binding signal: 8.31 upbm affinity estimate (log intensity, higher = more binding, comparable within an allelic series)
[2]
  binding signal: 8.4 upbm affinity estimate (log intensity, higher = more binding, comparable within an allelic series)
[3]
  binding signal: 8.22 upbm affinity estimate (log intensity, higher = more binding, comparable within an allelic series)

## GCGGGTCC
[1]
  binding signal: 8.12 upbm affinity estimate (log intensity, higher = more binding, comparable within an allelic series)
[2]
  binding signal: 8.25 upbm affinity estimate (log intensity, higher = more binding, comparable within an allelic series)
[12]
  binding signal: 10 upbm affinity estimate (log intensity, higher = more binding, comparable within an allelic series)
[3]
  binding signal: 8.16 upbm affinity estimate (log intensity, higher = more binding, comparable within an allelic series)
[13]
  binding signal: 10 upbm affinity estimate (log intensity, higher = more binding, comparable within an allelic series)

## TAATGGGA
[1]
  binding signal: 11.5 upbm affinity estimate (log intensity, higher = more binding, comparable within an allelic series)
[2]
  binding signal: 12.4 upbm affinity estimate (log intensity, higher = more binding, comparable within an allelic series)
[3]
  binding signal: 11.3 upbm affinity estimate (log intensity, higher = more binding, comparable within an allelic series)

## GGCCATTA
[1]
  binding signal: 11.6 upbm affinity estimate (log intensity, higher = more binding, comparable within an allelic series)
[2]
  binding signal: 12.3 upbm affinity estimate (log intensity, higher = more binding, comparable within an allelic series)
[4]
  binding signal: 11.2 upbm affinity estimate (log intensity, higher = more binding, comparable within an allelic series)
[3]
  binding signal: 11.4 upbm affinity estimate (log intensity, higher = more binding, comparable within an allelic series)
[5]
  binding signal: 9.75 upbm affinity estimate (log intensity, higher = more binding, comparable within an allelic series)
[9]
  binding signal: 8.67 upbm affinity estimate (log intensity, higher = more binding, comparable within an allelic series)
[11]
  binding signal: 11.8 upbm affinity estimate (log intensity, higher = more binding, comparable within an allelic series)

## GCCAACCC
[1]
  binding signal: 8.11 upbm affinity estimate (log intensity, higher = more binding, comparable within an allelic series)
[2]
  binding signal: 7.96 upbm affinity estimate (log intensity, higher = more binding, comparable within an allelic series)
[14]
  binding signal: 9.36 upbm affinity estimate (log intensity, higher = more binding, comparable within an allelic series)
[3]
  binding signal: 8.24 upbm affinity estimate (log intensity, higher = more binding, comparable within an allelic series)
[15]
  binding signal: 9.21 upbm affinity estimate (log intensity, higher = more binding, comparable within an allelic series)
